# Assay outcomes as filed in PubChem.
# CYP2C9 inh: blocks human cytochrome P450 2C9 | inhibition, % at 5 µM | P11712 | 20% of 96,000 active | AID 777 | CYP2C9 Supersomes, luciferin-H conversion, luminescence;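 active = blocking of liver enzyme CYP2C9 beyond about 50% at 5 µM, limit read from the data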
# CYP2C9 act: CYP2C9 (human) activation; AID 1024; 1.4% of 96,000 active; activation factor at 5 µM; recombinant CYP2C9, luciferin-H conversion, luminescence; hits give high values; factor 1 = untreated enzyme, 0 = blocked; P11712;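 active = activation factor of 2 or more for CYP2C9 at a 5 µM dose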;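 note: 0 = sulfaphenazole-blocked wells and 1 = vehicle-only wells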
# PostGolgi ctrl: inhibits growth of the yeast control strain; inhibition, % at 10 µM; AID 738; 5% of 98,000 active; efflux-deficient yeast background strain, growth absorbance A615, 16 h
# CYP2C19 activ: cytochrome P450 2C19 (human) activation | recombinant CYP2C19, luciferin-H EGE luminescence; hits give high values; 0 = fully inhibited enzyme, 1 = untreated enzyme | 96,000 tested, under 10 active | P33261 | AID 1025 | activation factor at 5 µM;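 active = activation factor of at least 2 at 5 µM in the primary screen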;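 note: 0 = wells with 2.5 mM tranylcypromine and 1 = vehicle-only wells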
# Target sequence (P33261 whole entry, looked up): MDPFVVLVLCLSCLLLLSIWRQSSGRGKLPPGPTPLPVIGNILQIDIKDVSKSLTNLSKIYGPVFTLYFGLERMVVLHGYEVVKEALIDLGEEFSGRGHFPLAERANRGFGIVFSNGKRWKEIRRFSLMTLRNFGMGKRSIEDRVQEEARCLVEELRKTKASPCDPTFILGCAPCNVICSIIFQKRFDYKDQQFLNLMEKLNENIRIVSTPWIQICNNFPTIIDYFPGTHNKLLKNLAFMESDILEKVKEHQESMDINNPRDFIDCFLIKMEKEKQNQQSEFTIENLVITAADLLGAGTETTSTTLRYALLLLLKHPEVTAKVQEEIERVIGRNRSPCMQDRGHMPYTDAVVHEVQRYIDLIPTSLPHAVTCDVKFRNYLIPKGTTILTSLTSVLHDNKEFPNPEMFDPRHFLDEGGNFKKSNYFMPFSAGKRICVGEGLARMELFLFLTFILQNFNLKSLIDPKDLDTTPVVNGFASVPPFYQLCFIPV
# CYP2C19 inhib: blocks human cytochrome P450 2C19; P33261; CYP2C19 Supersomes, luciferin-H EGE luminescence, 30 min; inhibition, % at 5 µM; 21% of 96,000 active; AID 778;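 active = CYP2C19 inhibition above a set limit at 5 µM in the primary screen, cut at about 50% in these data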;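 note: plate controls were negative control wells for no effect and 2.5 mM tranylcypromine positive control for full effect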
# PostGolgi yeast: growth inhibition of a yeast mutant, post-Golgi transport screen | inhibition, % at 10 µM | post-Golgi transport phenotypic cell assay | 0.9% of 98,000 active;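 note: yeast cells grown in 1536-well plates; yeast grown about 18 h at 30C before absorbance read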
# * = called active by the depositor; x = no result given. Shown are actives, neighbours in structure and some others; about 32% of the full set was active somewhere. Cut-off read from the data, not from the text of the source, unless noted: active = inhibition above about 30%; inactive = the rest.
SMILES,CYP2C9 inh,CYP2C9 act,PostGolgi ctrl,CYP2C19 activ,CYP2C19 inhib,PostGolgi yeast
O=C(c1ccc(Cl)c(Cl)c1)c1cnc(Nc2ccccc2)s1,6.9,0.9,-3.4,0.9,6.1,-0.9
CC(C)(C)C(=O)Cn1c(=N)n(Cc2ccccc2Cl)c2ccccc21,4.4,1,15.4,1,-1.8,2.6
CCOC(=O)C1CSC(CC(=O)Nc2ccc(Cl)c(Cl)c2)C(=O)N1 (centres undefined),-36.9,1.4,2.1,0.8,17.9,-5.5
Cc1cc(C)nc(NS(=O)(=O)c2ccc(NC(=O)c3cccs3)cc2)n1,44.5,0.6,1.3,0.8,15.9,0.9
COc1ccccc1N1CCN(C(=O)C2CCN(S(=O)(=O)N3CCOCC3)CC2)CC1,-13.4,1.1,16.6,1,-3.1,15.5
Cn1c(SCC(=O)NCc2ccc3c(c2)OCO3)nc2scc(-c3cccs3)c2c1=O,79.5*,0.2,15.7,0.8,23.1,1.6
COc1cc(CNCCc2ccccc2)ccc1OCC(=O)NC(C)(C)C,35.8,0.6,9.3,0.9,13.6,-23.5
Clc1ccccc1CSc1nnc(Cn2cnc3ccccc32)n1-c1ccccc1,2.0,1,7.7,0.4,60.7*,9.9
COc1ccccc1NC(=O)CSc1nnc(-c2ccncc2)o1,30.1,0.7,7.6,0.2,84.2*,-2.4
COc1ccc(C)cc1-n1nnnc1SCc1nc2ccccc2s1,77.9*,0.2,34.6*,0.3,72.8*,-2.4
CCNc1nc(NCC)nc(SCCOC(=O)COc2ccc(Cl)cc2Cl)n1,18.2,0.8,17.6,0.9,12.1,1.4
Cc1cccc(-n2nnc3cnn(C)c3c2=O)c1,-0.6,1,-12.7,0.9,14.3,5.3
COC(=O)C1(C(F)(F)F)N=C2Sc3ccccc3N2C(N2CCOCC2)=N1 (centres undefined),7.7,0.9,29.2,0.8,23.4,-5.4
COc1cc(/C=C2/C(=N)N3OC(C)=CC3=NC2=O)ccc1OCCOc1ccc(C)cc1,12.7,0.9,3.6,0.9,10.1,1.3
O=C(CN(c1ccccc1F)S(=O)(=O)c1ccccc1)N1CCCCCC1,-19.3,1.2,8.6,1,2.5,-1.1
Cn1c(SCC(=O)Nc2ccc3nc(SCC(=O)N4CCCC4)sc3c2)nnc1-c1ccc(N)cc1,38.0,0.6,-0.4,0.8,16.0,1.7
Cc1ccc(-c2ccc(=O)n(CCC(=O)NCCN3CCCCC3C)n2)cc1 (centres undefined),-3.1,1,-2.2,1,-2.8,21.1
CN1C(=O)C(O)(c2sc(N)nc2-c2ccccc2)c2ccccc21 (centres undefined),11.7,0.9,2.9,0.7,25.5,-2.7
COc1ccc(-n2nnnc2SCc2nc3ccccc3s2)cc1,79.3*,0.2,15.6,0,95.3*,-4.9
Cc1ccc(C)c(NC(=O)CNS(=O)(=O)c2ccccc2)c1,-105.1,2.1*,18.7,0.2,78.7*,-2.1
COc1ccccc1NC(=S)NCCc1ccc(Cl)cc1,18.9,0.8,16.4,0.3,70.6*,0.2
O=C1CCSc2ccc(Cl)cc2N1Cc1cccc(Cl)c1,13.6,0.9,41.0*,0.4,63.7*,-13.0
COCC(C)n1c(C)cc(C(=O)COC(=O)c2ccc3ncsc3c2)c1C (centres undefined),-79.2,1.8,14.7,0.2,78.4*,1.5
CCOc1cc(CNc2ccccc2)cc(Br)c1OCC(=O)NC(C)(C)C,46.4,0.5,7.8,0.5,49.9,-4.3
COc1ccc(S(=O)(=O)Nc2nnc(C)s2)cc1,47.5,0.5,1.6,0.9,12.1,-5.4
SMILES,CYP2C9 inh,CYP2C9 act,PostGolgi ctrl,CYP2C19 activ,CYP2C19 inhib,PostGolgi yeast
CC(C)OC(=O)N(C)c1ccc(C(O)(C(F)(F)F)C(F)(F)F)cc1,75.2*,0.2,20.4,0.1,85.1*,-1.4
O=C(Nc1cc(Cl)ccc1Cl)C1CC(=O)N(c2ccc(Br)cc2)C1 (centres undefined),21.0,0.8,5.8,0.8,19.2,-4.3
O=C(Nc1ccccc1)ON=C1c2ccccc2-c2ccccc21,72.0*,0.3,17.3,0.8,23.3,-19.2
CC(=O)Nc1ccc(S(=O)(=O)NCc2ccc3[nH]c(C)cc3c2)cc1,84.6*,0.2,-0.9,0.6,43.8,-9.3
COC(=O)c1[nH]c2ccc(Cl)cc2c1NC(=O)CCN1CCOCC1,12.7,0.9,8.2,0.9,6.9,-4.2
COc1ccc(CC(=O)Nc2cccc(-c3nnc(-c4ccc(C)cc4)o3)c2)cc1OC,x,x,-5.1,x,x,-8.1
Cc1cccc(C)c1OCc1nnc(SCC(=O)Nc2ccccc2F)o1,59.3*,0.4,14.6,0.9,13.1,-2.5
CN=C(c1ccco1)n1c(=S)nc(-c2ccco2)n(C)c1=S,65.8*,0.3,10.8,0.2,78.6*,0.5
COCCNC(=O)c1ccc(CS(=O)(=O)c2ccccc2)o1,4.5,1,-6.8,1.1,-7.0,8.1
COc1ccc(C(OC(=O)c2ccco2)C(=O)NCc2ccco2)cc1 (centres undefined),19.9,0.8,8.3,0.9,13.1,-5.2
Cc1ccc(N2CCCn3c2nc2c3c(=O)n(CC(=O)OCc3ccccc3)c(=O)n2C)cc1C,55.0*,0.4,x,0.8,22.0,x
COC(=O)c1[nH]c2ccc(F)cc2c1NC(=O)C1=COCCO1,14.6,0.9,11.3,0.9,10.9,-9.6
CC(C)(C)C1CCc2c(sc3c2C(=O)NC(c2ccco2)N3)C1 (centres undefined),x,x,10.0,x,x,-5.8
CCOC(=O)c1c(C)oc2ccc(OC(=O)N3CCOCC3)cc12,0.8,1,17.4,1,4.5,-2.5
Cc1ccc(NC(=O)COc2ccc3oc4c(c3c2)CCCC4)nc1,55.2*,0.4,6.1,0.7,31.4,1.1
Cc1noc(C(=O)Nc2c(C)n(C)n(-c3ccccc3)c2=O)c1Cl,x,x,7.0,x,x,0.3
CCN(C(=O)Cn1c(=O)oc2ccccc21)C1CCS(=O)(=O)C1 (centres undefined),5.8,0.9,14.0,1.1,-10.3,-2.5
COCCn1nnnc1C(c1cc2cc(C)cc(C)c2[nH]c1=O)N1CCN(c2ccccc2F)CC1 (centres undefined),78.2*,0.2,-12.1,0.7,34.7,-1.0
CCOc1ccccc1N(CC(=O)NC1CCCC1)C(=O)CCC(=O)Nc1cc(C)on1,83.4*,0.2,18.2,0.2,83.4*,-2.8
COc1cccc(CNS(=O)(=O)/C=C/c2ccc3c(c2)OCO3)c1,69.1*,0.3,4.3,0,98.8*,6.6
